Assay results taken from ChEMBL document CHEMBL1961873, “Compounds: GSK PKIS; Assays: Nanosyn kinase panel” (2012).

Legend:
[1] = biological target: T1, Inhibitor of nuclear factor kappa-B kinase subunit epsilon (Homo sapiens) (UniProt Q14164); conditions: at 1 µM;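 note: reported values are averaged percent inhibition figures against human IKKε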
T1 sequence (whole entry): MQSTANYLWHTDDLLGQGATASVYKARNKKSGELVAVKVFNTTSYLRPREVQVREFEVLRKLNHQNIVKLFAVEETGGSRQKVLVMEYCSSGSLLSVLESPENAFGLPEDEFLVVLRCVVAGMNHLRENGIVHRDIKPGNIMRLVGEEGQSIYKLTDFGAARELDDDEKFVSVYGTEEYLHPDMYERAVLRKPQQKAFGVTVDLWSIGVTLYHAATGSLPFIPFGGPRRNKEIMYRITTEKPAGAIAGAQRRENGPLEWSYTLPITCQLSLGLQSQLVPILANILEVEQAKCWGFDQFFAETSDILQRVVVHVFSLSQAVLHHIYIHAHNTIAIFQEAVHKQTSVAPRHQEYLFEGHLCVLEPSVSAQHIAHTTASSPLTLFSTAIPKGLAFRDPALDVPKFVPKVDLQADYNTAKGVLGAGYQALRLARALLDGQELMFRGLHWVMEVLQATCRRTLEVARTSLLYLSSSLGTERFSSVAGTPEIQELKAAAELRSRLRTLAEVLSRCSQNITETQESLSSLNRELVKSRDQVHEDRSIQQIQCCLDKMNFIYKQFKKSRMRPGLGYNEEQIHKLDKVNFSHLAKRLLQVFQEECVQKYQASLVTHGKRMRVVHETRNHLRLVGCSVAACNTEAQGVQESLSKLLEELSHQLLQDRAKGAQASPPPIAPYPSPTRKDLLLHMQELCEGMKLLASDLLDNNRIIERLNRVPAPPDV

[2] = biological target: T2, Serine/threonine-protein kinase Nek1 (Homo sapiens) (UniProt Q96PY6); conditions: at 0.1 µM
T2 sequence (whole entry): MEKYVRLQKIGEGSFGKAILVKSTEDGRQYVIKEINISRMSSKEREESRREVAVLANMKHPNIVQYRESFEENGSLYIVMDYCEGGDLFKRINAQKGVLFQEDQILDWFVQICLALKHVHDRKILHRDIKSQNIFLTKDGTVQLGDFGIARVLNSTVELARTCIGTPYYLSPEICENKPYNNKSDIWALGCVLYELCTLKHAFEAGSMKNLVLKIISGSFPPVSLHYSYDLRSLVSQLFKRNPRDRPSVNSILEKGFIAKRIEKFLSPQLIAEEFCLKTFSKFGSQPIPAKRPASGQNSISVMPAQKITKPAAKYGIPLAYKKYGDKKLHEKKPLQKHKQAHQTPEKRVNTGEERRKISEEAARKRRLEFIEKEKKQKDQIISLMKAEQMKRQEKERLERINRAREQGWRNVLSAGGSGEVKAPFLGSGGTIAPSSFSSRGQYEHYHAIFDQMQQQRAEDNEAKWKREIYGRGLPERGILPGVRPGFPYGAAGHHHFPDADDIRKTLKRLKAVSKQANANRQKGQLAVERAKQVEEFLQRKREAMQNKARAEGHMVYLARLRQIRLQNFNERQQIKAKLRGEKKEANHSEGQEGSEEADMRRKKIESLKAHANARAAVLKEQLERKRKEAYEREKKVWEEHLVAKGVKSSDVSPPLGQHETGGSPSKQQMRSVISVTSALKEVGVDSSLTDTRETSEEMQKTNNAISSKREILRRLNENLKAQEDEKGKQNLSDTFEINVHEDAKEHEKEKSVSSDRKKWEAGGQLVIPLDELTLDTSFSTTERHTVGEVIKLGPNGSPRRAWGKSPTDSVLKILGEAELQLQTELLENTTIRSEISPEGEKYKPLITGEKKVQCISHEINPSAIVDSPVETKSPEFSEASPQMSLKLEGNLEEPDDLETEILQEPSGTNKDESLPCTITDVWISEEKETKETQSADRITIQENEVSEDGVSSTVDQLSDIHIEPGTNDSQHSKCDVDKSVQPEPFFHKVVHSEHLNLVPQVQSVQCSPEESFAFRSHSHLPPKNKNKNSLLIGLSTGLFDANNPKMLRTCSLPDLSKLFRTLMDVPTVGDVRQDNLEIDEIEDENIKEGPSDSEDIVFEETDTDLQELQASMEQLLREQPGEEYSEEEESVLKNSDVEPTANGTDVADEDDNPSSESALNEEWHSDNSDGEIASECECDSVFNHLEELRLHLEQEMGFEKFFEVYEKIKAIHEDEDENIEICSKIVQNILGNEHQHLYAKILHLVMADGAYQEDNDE

[3] = biological target: T2, Serine/threonine-protein kinase Nek1 (Homo sapiens); conditions: at 1 µM
[4] = biological target: T3, Serine/threonine-protein kinase Nek2 (Homo sapiens) (UniProt P51955); conditions: at 0.1 µM
T3 sequence (whole entry): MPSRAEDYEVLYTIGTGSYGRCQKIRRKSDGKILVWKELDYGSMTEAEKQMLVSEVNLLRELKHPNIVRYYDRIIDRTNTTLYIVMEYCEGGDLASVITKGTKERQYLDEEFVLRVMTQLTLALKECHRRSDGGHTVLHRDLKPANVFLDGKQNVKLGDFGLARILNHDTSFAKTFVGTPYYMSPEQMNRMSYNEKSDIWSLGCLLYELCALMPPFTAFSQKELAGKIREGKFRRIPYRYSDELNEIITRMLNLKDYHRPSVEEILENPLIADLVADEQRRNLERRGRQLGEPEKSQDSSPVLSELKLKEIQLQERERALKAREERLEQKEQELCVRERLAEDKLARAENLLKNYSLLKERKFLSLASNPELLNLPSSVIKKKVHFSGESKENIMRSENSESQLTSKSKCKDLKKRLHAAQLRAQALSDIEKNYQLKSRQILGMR

[5] = biological target: T3, Serine/threonine-protein kinase Nek2 (Homo sapiens); conditions: at 1 µM
[6] = biological target: Serine/threonine-protein kinase Nek6 (Homo sapiens) (UniProt Q9HC98); conditions: at 0.1 µM
[7] = biological target: Serine/threonine-protein kinase Nek6 (Homo sapiens) (UniProt Q9HC98); conditions: at 1 µM
[8] = biological target: Serine/threonine-protein kinase Nek7 (Homo sapiens) (UniProt Q8TDX7); conditions: at 0.1 µM
[9] = biological target: Serine/threonine-protein kinase Nek7 (Homo sapiens) (UniProt Q8TDX7); conditions: at 1 µM
[10] = biological target: T4, Serine/threonine-protein kinase Nek9 (Homo sapiens) (UniProt Q8TD19); conditions: at 0.1 µM
T4 sequence (whole entry): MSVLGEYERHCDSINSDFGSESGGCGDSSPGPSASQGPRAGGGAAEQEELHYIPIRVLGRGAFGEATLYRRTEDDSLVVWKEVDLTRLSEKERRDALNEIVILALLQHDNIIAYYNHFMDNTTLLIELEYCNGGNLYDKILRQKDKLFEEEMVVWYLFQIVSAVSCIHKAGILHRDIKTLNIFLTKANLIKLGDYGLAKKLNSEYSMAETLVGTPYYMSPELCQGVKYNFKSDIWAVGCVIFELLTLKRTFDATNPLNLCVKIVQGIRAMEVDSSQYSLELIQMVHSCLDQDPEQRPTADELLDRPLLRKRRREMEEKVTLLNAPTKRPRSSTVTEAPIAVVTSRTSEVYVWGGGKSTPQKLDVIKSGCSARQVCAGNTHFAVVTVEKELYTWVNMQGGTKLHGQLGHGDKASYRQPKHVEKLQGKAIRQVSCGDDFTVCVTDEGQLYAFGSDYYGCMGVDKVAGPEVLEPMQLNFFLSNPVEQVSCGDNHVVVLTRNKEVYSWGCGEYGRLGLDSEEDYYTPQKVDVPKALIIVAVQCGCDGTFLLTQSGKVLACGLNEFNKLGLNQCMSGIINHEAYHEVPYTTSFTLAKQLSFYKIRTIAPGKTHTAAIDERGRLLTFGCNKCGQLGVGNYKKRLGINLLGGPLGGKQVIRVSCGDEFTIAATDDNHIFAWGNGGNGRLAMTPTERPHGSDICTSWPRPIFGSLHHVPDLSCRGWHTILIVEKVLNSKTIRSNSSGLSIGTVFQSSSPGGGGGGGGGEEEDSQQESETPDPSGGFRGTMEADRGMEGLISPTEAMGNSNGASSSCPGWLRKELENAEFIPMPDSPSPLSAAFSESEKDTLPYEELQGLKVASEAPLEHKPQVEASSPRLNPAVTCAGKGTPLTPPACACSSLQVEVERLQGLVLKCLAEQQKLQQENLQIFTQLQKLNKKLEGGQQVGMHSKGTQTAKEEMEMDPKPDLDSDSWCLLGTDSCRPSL

[11] = biological target: T4, Serine/threonine-protein kinase Nek9 (Homo sapiens); conditions: at 1 µM
[12] = biological target: Serine/threonine-protein kinase PLK1 (Homo sapiens) (UniProt P53350); conditions: at 0.1 µM
[13] = biological target: Serine/threonine-protein kinase PLK1 (Homo sapiens) (UniProt P53350); conditions: at 1 µM
[14] = biological target: T5, Dual specificity protein kinase TTK (Homo sapiens) (UniProt P33981); conditions: at 0.1 µM
T5 sequence (whole entry): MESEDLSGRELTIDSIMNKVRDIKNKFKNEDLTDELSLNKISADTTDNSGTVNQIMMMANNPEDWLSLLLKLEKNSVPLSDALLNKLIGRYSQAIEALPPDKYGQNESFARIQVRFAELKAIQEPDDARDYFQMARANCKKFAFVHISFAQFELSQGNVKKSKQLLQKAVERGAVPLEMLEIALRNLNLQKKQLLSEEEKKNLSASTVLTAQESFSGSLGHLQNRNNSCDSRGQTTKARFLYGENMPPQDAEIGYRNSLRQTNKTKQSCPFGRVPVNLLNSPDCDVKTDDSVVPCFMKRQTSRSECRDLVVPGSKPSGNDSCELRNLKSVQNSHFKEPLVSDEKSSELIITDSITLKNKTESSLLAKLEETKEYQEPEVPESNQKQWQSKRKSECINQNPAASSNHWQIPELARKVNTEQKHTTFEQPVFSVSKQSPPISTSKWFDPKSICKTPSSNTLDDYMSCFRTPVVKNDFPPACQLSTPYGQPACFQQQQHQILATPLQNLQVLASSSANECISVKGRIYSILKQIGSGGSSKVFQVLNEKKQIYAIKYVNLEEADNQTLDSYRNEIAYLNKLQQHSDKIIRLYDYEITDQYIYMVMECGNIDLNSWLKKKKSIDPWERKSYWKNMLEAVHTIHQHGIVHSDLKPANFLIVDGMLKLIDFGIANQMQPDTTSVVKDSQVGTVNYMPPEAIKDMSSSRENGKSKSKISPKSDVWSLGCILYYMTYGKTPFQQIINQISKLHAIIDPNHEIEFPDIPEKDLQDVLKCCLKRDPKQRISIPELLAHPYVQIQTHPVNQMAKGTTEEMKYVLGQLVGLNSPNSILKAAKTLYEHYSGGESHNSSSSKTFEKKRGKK

[15] = test system: T6, Receptor-type tyrosine-protein kinase FLT3 (Homo sapiens), P36888 [D835Y]; conditions: at 1 µM
T6 sequence (whole entry): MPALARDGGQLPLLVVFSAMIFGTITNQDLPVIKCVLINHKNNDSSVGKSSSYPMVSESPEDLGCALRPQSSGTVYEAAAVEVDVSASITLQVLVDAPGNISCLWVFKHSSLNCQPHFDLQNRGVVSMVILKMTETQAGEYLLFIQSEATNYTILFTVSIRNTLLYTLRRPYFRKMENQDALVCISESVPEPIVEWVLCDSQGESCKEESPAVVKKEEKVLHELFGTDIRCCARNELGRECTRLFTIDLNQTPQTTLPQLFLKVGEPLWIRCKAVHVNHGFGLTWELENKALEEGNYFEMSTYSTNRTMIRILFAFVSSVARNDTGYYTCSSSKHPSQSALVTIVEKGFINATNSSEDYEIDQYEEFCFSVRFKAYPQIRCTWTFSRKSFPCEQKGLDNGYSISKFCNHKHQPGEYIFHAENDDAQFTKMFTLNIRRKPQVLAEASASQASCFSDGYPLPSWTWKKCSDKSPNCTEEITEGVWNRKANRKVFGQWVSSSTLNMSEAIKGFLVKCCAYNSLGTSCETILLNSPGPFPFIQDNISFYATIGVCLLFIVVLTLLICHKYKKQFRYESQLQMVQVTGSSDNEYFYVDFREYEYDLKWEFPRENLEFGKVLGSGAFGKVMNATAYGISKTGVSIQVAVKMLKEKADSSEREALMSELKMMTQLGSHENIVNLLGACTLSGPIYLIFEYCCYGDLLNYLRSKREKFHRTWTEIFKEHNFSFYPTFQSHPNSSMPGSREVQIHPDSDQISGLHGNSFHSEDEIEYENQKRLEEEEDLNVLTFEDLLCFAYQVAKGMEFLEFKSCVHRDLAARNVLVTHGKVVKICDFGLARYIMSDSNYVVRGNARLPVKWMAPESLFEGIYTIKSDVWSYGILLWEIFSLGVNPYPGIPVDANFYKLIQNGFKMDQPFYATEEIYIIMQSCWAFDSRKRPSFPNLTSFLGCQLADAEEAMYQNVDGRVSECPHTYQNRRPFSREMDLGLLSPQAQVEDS

[16] = biological target: Vascular endothelial growth factor receptor 3 (Homo sapiens) (UniProt P35916); conditions: at 0.1 µM
[17] = biological target: Vascular endothelial growth factor receptor 3 (Homo sapiens) (UniProt P35916); conditions: at 1 µM
[18] = biological target: Macrophage colony-stimulating factor 1 receptor (Homo sapiens) (UniProt P07333); conditions: at 0.1 µM
[19] = biological target: Macrophage colony-stimulating factor 1 receptor (Homo sapiens) (UniProt P07333); conditions: at 1 µM
[20] = biological target: Tyrosine-protein kinase Fyn (Homo sapiens) (UniProt P06241); conditions: at 0.1 µM
Chain of Tyrosine-protein kinase Fyn (Homo sapiens) (P06241 2-537 limits assumed): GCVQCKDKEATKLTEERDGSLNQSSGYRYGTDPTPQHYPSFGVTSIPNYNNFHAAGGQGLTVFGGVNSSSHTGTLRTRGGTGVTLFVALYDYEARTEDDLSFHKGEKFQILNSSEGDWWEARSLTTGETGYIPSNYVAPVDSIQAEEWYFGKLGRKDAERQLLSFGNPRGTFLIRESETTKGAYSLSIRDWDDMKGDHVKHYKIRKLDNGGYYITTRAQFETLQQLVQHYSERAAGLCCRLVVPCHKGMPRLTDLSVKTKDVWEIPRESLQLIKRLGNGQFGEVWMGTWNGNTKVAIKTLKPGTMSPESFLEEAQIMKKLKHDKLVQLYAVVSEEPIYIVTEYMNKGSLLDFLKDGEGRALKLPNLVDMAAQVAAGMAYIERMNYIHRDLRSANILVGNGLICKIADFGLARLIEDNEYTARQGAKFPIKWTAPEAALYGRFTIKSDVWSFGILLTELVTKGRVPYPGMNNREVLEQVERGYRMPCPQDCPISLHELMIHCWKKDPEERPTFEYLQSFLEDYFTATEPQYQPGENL

Chain of Macrophage colony-stimulating factor 1 receptor (Homo sapiens) (P07333 whole entry): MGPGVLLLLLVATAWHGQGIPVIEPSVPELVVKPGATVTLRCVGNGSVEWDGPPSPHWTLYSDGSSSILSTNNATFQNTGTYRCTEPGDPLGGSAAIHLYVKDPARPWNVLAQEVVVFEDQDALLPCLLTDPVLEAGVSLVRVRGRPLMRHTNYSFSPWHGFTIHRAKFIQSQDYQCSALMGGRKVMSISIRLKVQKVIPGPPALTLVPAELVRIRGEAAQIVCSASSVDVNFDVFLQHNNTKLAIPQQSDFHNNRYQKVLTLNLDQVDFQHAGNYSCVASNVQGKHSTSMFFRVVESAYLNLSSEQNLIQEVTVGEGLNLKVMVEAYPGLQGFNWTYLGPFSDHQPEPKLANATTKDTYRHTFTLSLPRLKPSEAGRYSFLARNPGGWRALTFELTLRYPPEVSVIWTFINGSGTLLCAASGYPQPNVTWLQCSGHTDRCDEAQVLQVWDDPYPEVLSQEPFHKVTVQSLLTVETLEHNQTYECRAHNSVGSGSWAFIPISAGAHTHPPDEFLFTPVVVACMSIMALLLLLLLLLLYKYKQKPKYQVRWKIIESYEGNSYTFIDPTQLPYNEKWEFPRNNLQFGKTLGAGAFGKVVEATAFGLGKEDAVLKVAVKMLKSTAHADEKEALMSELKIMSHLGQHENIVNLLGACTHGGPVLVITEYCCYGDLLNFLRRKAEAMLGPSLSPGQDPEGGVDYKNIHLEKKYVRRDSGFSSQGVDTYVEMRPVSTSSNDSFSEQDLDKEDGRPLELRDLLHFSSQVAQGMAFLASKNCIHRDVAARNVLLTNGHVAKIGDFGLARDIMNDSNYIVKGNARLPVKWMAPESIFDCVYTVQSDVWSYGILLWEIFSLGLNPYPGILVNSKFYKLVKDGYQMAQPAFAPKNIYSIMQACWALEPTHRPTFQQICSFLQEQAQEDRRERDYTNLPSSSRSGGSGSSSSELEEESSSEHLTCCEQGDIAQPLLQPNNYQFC
Chain of Serine/threonine-protein kinase Nek7 (Homo sapiens) (Q8TDX7 whole entry, looked up): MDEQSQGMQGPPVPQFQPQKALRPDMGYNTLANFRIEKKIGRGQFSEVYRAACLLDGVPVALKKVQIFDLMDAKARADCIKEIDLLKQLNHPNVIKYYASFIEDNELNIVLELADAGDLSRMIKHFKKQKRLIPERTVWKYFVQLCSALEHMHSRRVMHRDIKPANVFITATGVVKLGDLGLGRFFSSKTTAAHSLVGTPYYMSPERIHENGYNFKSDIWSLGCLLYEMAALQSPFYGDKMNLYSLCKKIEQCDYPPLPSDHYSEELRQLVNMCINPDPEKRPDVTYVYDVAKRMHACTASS
Chain of Serine/threonine-protein kinase PLK1 (Homo sapiens) (P53350 whole entry): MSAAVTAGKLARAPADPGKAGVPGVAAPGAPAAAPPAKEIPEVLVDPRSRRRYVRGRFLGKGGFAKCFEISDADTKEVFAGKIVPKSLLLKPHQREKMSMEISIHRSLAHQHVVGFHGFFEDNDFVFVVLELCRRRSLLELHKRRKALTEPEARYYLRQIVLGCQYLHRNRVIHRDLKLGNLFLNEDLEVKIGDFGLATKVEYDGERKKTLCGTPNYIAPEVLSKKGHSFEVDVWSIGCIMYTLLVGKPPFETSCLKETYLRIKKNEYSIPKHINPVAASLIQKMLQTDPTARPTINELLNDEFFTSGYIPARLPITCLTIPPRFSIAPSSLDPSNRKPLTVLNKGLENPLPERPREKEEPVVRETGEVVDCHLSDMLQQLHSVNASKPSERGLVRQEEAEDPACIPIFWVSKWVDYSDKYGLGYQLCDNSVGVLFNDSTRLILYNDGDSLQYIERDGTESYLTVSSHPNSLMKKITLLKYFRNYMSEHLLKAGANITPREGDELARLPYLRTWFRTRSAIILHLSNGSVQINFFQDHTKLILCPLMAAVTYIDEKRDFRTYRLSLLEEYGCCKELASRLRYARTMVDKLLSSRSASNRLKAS
Chain of Vascular endothelial growth factor receptor 3 (Homo sapiens) (P35916 whole entry): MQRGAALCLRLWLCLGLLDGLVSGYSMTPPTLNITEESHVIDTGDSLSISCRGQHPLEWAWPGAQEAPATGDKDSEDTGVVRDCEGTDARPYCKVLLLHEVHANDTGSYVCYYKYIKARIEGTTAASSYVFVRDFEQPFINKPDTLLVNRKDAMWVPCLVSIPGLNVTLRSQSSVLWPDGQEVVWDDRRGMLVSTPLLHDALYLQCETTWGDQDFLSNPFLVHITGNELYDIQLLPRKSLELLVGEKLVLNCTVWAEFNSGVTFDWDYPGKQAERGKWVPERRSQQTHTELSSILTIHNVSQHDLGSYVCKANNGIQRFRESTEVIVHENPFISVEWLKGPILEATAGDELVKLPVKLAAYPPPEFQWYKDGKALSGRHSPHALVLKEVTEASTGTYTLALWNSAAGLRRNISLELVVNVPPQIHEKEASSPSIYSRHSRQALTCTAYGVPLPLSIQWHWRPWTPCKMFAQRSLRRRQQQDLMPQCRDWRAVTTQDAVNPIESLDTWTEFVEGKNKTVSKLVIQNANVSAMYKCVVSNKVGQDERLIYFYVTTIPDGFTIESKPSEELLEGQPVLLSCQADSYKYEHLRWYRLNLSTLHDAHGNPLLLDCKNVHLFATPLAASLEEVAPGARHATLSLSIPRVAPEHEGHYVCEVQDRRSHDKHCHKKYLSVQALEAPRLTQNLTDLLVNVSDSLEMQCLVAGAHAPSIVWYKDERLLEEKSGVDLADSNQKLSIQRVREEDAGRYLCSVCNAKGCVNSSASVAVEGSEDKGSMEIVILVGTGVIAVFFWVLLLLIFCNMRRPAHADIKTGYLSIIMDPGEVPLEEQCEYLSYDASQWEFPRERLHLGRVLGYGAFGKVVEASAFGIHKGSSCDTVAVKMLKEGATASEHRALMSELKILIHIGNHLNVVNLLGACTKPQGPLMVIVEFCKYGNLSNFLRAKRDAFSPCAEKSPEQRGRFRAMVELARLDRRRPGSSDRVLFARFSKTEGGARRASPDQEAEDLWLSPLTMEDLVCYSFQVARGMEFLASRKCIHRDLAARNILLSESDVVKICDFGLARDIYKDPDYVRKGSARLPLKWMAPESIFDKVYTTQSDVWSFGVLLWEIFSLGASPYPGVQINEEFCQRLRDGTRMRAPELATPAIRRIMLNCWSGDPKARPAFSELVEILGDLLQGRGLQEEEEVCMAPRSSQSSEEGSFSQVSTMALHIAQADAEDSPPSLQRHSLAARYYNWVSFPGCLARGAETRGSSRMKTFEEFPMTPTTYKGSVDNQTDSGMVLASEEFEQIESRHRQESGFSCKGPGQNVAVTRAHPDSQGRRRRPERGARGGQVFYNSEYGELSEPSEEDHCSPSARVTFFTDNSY
Chain of Serine/threonine-protein kinase Nek6 (Homo sapiens) (Q9HC98 whole entry): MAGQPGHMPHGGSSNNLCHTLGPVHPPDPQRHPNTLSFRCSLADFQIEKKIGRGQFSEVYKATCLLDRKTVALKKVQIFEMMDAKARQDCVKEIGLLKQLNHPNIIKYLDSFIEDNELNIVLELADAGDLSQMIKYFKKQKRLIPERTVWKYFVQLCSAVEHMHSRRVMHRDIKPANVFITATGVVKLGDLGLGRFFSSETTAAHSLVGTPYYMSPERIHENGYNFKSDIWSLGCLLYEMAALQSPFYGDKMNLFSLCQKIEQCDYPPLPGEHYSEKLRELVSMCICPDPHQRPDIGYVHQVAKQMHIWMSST

Compound COc1ccc(CNC(=O)c2ccc(-c3cc(-c4nnc(C)o4)ccc3C)cc2)cc1 has an inhibition [1] of 3.56%, an inhibition [2] of 3.38% and an inhibition [3] of 1.51%. For the same compound, the inhibition [4] was 1.12%, the inhibition [5] was 3.44% and the inhibition [6] was -0.69%. The inhibition [7] was 4.26%, the inhibition [8] was 1.72% and the inhibition [9] was -1.14%. It also gave an inhibition [10] of 1.2%, an inhibition [11] of 6.3% and an inhibition [12] of 2.95%. It also gave an inhibition [13] of 1.61%, an inhibition [14] of 1.98% and an inhibition [15] of -2.55%. The inhibition [16] was -1.03%, the inhibition [17] was -1.53% and the inhibition [18] was 1.47%. The inhibition [19] was 0.46% and the inhibition [20] was 0.71%.
FC(F)(F)c1cccc(-c2nn3ncccc3c2-c2ccnc(Nc3ccc4c(c3)OCCO4)n2)c1 was tested, and the inhibition [1] was 2.87%, the inhibition [2] was 1.52% and the inhibition [3] was 0.83%. The inhibition [4] was 3.63%, the inhibition [5] was 3.89% and the inhibition [6] was 0.6%. The inhibition [7] was -0.45%, the inhibition [8] was 4.18% and the inhibition [9] was 2.91%. The inhibition [10] was 3.97%, the inhibition [11] was 1.67% and the inhibition [12] was 1.26%. The inhibition [13] was 0.65%, the inhibition [14] was 6.38% and the inhibition [15] was 3.11%. For the same compound, the inhibition [16] was 3.34%, the inhibition [17] was 18.5% and the inhibition [18] was 1.23%. It also gave an inhibition [19] of 7.02% and an inhibition [20] of 7.47%.
